Where “and” joins values, the source holds several entries; their conditions need not be identical. Equal entries are not always repeated. Records with an inconclusive call do not appear. Entries that show only a call come without a potency. Calls of active or inactive are those of the source. Calls follow the shape of the dose curve; as a rule, active = well fitted inhibition curve with a large enough effect in the signal ratio in the repeat runs; inconclusive = weak or mixed curves, or effect the other way; inactive = flat fitted curve, though single readings scatter; the % refers to the signal ratio.
Potency is read from the fitted curve at half-maximal effect.

A short description of the experiment: qHTS assay for small molecule disruptors of the mitochondrial membrane potential (AID 720635). Particulars: HepG2 mitochondrial membrane potential, Mito-MPS dye ratio; series mostly up to 83.2 µM. The text has this:
U.S. Tox21 Program National Center for Advancing Translational Sciences [NCATS] NIH Chemical Genomics Center [NCGC] U.S. Environmental Protection Agency [EPA] National Institutes of Environmental Health Sciences [NIEHS] National Toxicology Program [NTP] U.S. Food and Drug Administration [FDA] Tox21 Assay Overview: Mitochondrial membrane potential (MMP), one of the parameters for mitochondrial function, is generated by mitochondrial electron transport chain that creates an electrochemical gradient by a series of redox reactions. This gradient drives the synthesis of ATP, a crucial molecule for various cellular processes. Measuring MMP in living cells is commonly used to assess the effect of chemicals on mitochondrial function. […] The dye accumulates in the mitochondria of healthy cells as aggregates, with red fluorescence. The mitochondrial potential collapses and the dye can no longer accumulate in the mitochondria and remains in the cytoplasm in monomers, with green fluorescence.
Tox21 Assay Protocol Summary: 2,000 HepG2 cells in 5 uL/well were dispensed into black, clear-bottom 1536-well plates using a Multidrop Combi (Thermo Scientific) dispenser. The assay plates were incubated overnight at 37C to allow cells to attach to the wells, followed by the transfer of 23 nL compound or DMSO vehicle by a pin tool (Kalypsys). The plates were incubated for 1 hr at 37C and 5% CO2, followed by the addition of 5 uL of 2X Mito-MPS dye (BD Biosciences) into each well using Flying Reagent Dispenser (Aurora Discovery) and then following 30 min incubation at 37C. Fluorescence intensity (490nm excitation and 535nm emission for monomers; and 540nm excitation and 590nm emissions for aggregates) was measured using an Envision plate reader.
(In general: In qHTS, concentration-response curves come from the screen itself.)
`O=P(O)(Oc1ccccc1)Oc1ccccc1`: the Potency entry is “inactive”.
`COc1cc(OC)nc(NC(=O)NS(=O)(=O)c2ncccc2C(=O)N(C)C)n1`: the Potency entry is “inactive”.
On to `O=NN1CCCCC1`, for which the Potency result was “inactive”.
Then `Nc1cnn(-c2ccccc2)c(=O)c1Cl`, with “inactive”.
In the case of `ClCC(Cl)(Cl)Cl`, the Potency result was “inactive”.
Consider `CCS(=O)(=O)C(C)(C)S(=O)(=O)CC`, for which the Potency entry was “inactive”.
In the case of `Oc1c(Cl)cccc1Cl` it was “inactive”; in that of `CCN(CC)C(C)C(=O)c1ccccc1` (stereo not given), “inactive”; in that of `OCCBr`, “inactive”.
In the case of `CC1(C)COP(Oc2ccccc2)OC1`, the Potency result was “inactive”.
Then `CCCSP(=O)(OCC)Oc1ccc(Br)cc1Cl` (stereo not given), with 1.05 µM (active).
Take `NC(=O)c1cc([N+](=O)[O-])cc([N+](=O)[O-])c1`: the Potency entry is “inactive”.
Turning to `N#CC(CCc1ccc(Cl)cc1)(Cn1cncn1)c1ccccc1` (stereo not given), the Potency was 48.6 µM (active).
For the molecule `N#CCNCC#N`, the Potency result is “inactive”.
Take `CCC/C(=N\OCC)C1=C(O)CC(CC(C)SCC)CC1=O` (stereo not given): the Potency entry was “inactive”.
Regarding `C=C(C)CN(CC)c1c([N+](=O)[O-])cc(C(F)(F)F)cc1[N+](=O)[O-]`, the Potency is 30.6 µM (active).
Regarding `CC(N)=S`, the Potency entry was “inactive”.
In the case of `O=[N+]([O-])c1cccc(O)c1` it was 43.4 µM (active); in that of `COc1cc(OC)nc(Sc2cccc(Cl)c2C(=O)O)n1`, “inactive”.
In the case of `CCCCOP(=O)(O)OCCCC` it was “inactive”; in that of `O=[N+]([O-])c1ccc2c3c(cccc13)CC2`, 24.3 µM (active).
On to `CCC(Cl)[N+](=O)[O-]` (stereo not given), for which the Potency result was “inactive”.
For the molecule `CCCCC(=O)Cl`, the Potency result was “inactive”.
For the molecule `CC(=O)[C@H]1CC[C@H]2[C@@H]3CC[C@H]4C[C@H](O)CC[C@]4(C)[C@H]3C(=O)C[C@]12C`, the Potency entry was “inactive”.
On to `CC(=O)CCc1ccc2c(c1)OCO2`, for which the Potency result was “inactive”.
In the case of `BrCCCCCCBr` it was “inactive”.
On to `CCC(C)(C)c1cc(-n2nc3ccccc3n2)c(O)c(C(C)(C)CC)c1`, for which the Potency result is “inactive”.
In the case of `CCN(CC)C(=O)[C@@H]1C=C2c3cccc4[nH]cc(c34)C[C@H]2N(C)C1` it was 8.98 µM (active) and 6.68 µM (active).
Then `C(CCOCC1CO1)COCC1CO1` (stereo not given), with “inactive”.
`C=CCC1=C(C)[C@@H](OC(=O)[C@@H]2[C@@H](C=C(C)C)C2(C)C)CC1=O`: the Potency was 15.4 µM (active).
As for `CCCCN(CCCCO)N=O`, the Potency entry is “inactive”.
Regarding `CC1=NNC(=O)N(/N=C/c2cccnc2)C1`, the Potency entry was “inactive”.
With `OC(Cn1cncn1)(c1ccc(F)cc1)c1ccccc1F` (stereo not given), the Potency result is “inactive”.
In the case of `NC(=O)O`, the Potency result is “inactive”.
Then `O=C(O)c1ccc2[nH]cc(CCCCN3CC=C(c4ccccc4)CC3)c2c1`, with “inactive”; and `OCCSCSCCO`, with “inactive”.
`O=C(NCO)NCO`: the Potency entry is “inactive”.
Regarding `CCCCCCI`, the Potency entry is “inactive”.
In the case of `CN1C[C@@H](NS(=O)(=O)N(C)C)C[C@@H]2c3cccc4c3c(cn4C)C[C@H]21`, the Potency entry is “inactive”.
Then `NC(=S)C(N)=S`, with “inactive”.

Values taken from PubChem BioAssay (Tox21).
